{
  "source": "PubChem BioAssay AID1347417",
  "about": "(National Center for Advancing Translational Sciences (NCATS), 2020)",
  "note": "The whole screen tested about 120,000 compounds, of which about 5,300 (4.4%) were called active. Another 22% or so got no clear call; they are omitted. The sample holds actives, similar compounds and a random draw of the others, so the mix is not that of the screen. The call rests on the fitted dose curve; in most records, active means well fitted inhibition curve with a large enough effect; inconclusive means small, poorly fitted or top-dose-only effect; inactive means no such curve, though single readings can be large or run the other way. Potency means the concentration at half of the fitted maximal effect.",
  "data": [
    {"assay": "qHTS Primary assay for Inhibitors of Plasmodium falciparum Dd2 growth in vitro; further: nearly all actives have a fitted effect of over 65% in size;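 on activity, negative = inhibition: plate controls were DMSO vehicle for no effect and reference drug for full effect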", "conditions": "P. falciparum Dd2 growth, SYBR Green, 72 h; series mostly up to 28.9 µM; activity, negative = inhibition: at the top concentration", "outline": "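Infected erythrocytes (Dd2, 0.3% parasitemia, 2.5% hematocrit final) are added to compound in RPMI-1640/Albumax II medium, grown 72 h at 37C in low oxygen, then lysed with saponin/Triton-X containing SYBR Green and read by fluorescence.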", "values": [
      {"smiles": "COc1nc2nc(CC3CC3)n(C)c2cc1-c1ccc(CO)cc1", "activity, negative = inhibition": "-10.5% [at 44.1 µM] (inactive)"},
      {"smiles": "CCC1=Nc2cc(C(=O)NCC(C)c3ccccc3)ccc2Sc2ccc(C)cc21", "note": "(stereo unspecified)", "Potency": "11.2 µM (active)"},
      {"smiles": "CN(CC1CCOC1)C(=O)Nc1ccc(Cl)cc1", "note": "(stereo unspecified)", "outcome": "inactive [at 5.79 µM]"},
      {"smiles": "COc1ccc(-c2cc3nc4c(c(=O)n3[nH]2)CN(C(=O)c2ccc(C)nc2)CC4)cc1", "activity, negative = inhibition": "-16.8% [at 5.79 µM] (inactive)"},
      {"smiles": "O=C(NCc1cccnc1)C1CCN(c2nc(-c3ccccc3)nc3c2CCC3)CC1", "activity, negative = inhibition": "-6.78% (inactive)"},
      {"smiles": "COc1ccc(CCNC(=O)c2c3c(nc4ccccc24)C(=O)N(C2CCCCC2)C3)cc1OC", "activity, negative = inhibition": "23.2% (inactive)"},
      {"smiles": "O=C(C1CCN(c2nc(-c3ccccc3)nc3c2CCC3)CC1)N1CCC[C@H]1CO", "Potency": "8.91 µM (active)"},
      {"smiles": "CCC(CC)c1cc([C@H]2CN3CC[C@H]2C[C@@H]3CNS(=O)(=O)Cc2ccccc2)nc(-c2ccncc2)n1", "outcome": "inactive"},
      {"smiles": "O=C1CO[C@H]2CN(C3CCC3)C[C@H]2N1Cc1ccc(OC(F)(F)F)cc1", "Potency": "10 µM (active)"},
      {"smiles": "O=C(Cc1ccsc1)N1CCC(c2n[nH]c(=O)n2Cc2ccc(F)cc2)CC1", "activity, negative = inhibition": "-19.7% (inactive)"},
      {"smiles": "O=C(O)c1ccnc(-c2ccnc(NCCN3CCCCC3CO)n2)c1", "note": "(stereo unspecified)", "activity, negative = inhibition": "23.5% (inactive)"},
      {"smiles": "Cc1cccc(C(=O)Nc2ccc(-c3nc4ccccc4s3)c(C)c2)c1", "activity, negative = inhibition": "-25.6% (inactive)"},
      {"smiles": "COc1cc2c(cc1OC)C(CNC(=O)c1cccc(Cl)c1)N(C(=O)Nc1ccccc1)CC2", "note": "(stereo unspecified)", "outcome": "inactive"},
      {"smiles": "O=C(C1CC1)N1CCc2cc(Br)cc(S(=O)(=O)N3CCN(c4ccccc4F)CC3)c21", "activity, negative = inhibition": "24% (inactive)"},
      {"smiles": "Cc1nn(CC(=O)NCC2CCCO2)c(=O)c2nc(C(C)C)sc12", "note": "(stereo unspecified)", "activity, negative = inhibition": "-21.8% (inactive)"},
      {"smiles": "CCn1cc(-c2ccc(C)cc2)cc1C(=O)NCc1cccnc1", "outcome": "inactive"},
      {"smiles": "COC1C(=O)N(CC2CC2)C12CCN(C(=O)NC1CCCCC1)CC2", "note": "(stereo unspecified)", "activity, negative = inhibition": "-18.9% (inactive)"},
      {"smiles": "CSc1oc(-c2cccs2)nc1S(=O)(=O)c1ccc(Br)cc1", "activity, negative = inhibition": "6.08% (inactive)"},
      {"smiles": "Cc1nc(-c2ccc(C(F)(F)F)cc2)cc([C@H]2CN3CC[C@H]2C[C@@H]3CNC(=O)C2CCC2)n1", "activity, negative = inhibition": "-20.9% (inactive)"},
      {"smiles": "O=C(CCc1cccnc1)N1CCc2c(n(CCOc3ccccc3)n(-c3ccccc3)c2=O)C1", "activity, negative = inhibition": "9.6% (inactive)"},
      {"smiles": "COCCCNC(=O)c1cc(C2CC2)nc2onc(C3CCCN3)c12", "note": "(stereo unspecified)", "activity, negative = inhibition": "-11.5% (inactive)"},
      {"smiles": "C[C@@]1(O)CCN(Cc2cc(=O)n3[nH]cnc3n2)C[C@@H]1O", "activity, negative = inhibition": "8.29% (inactive)"},
      {"smiles": "Cc1ccc(-n2c(=O)c3cccnc3n2CC(=O)NCc2ccc(F)cc2)cc1C", "activity, negative = inhibition": "-19.7% (inactive)"},
      {"smiles": "COc1ccc(Cl)cc1S(=O)(=O)N1CCCC(CNC(=O)c2ccco2)C1", "note": "(stereo unspecified)", "activity, negative = inhibition": "-19.5% (inactive)"},
      {"smiles": "CCN(CC)C(=O)C(NC(=O)c1ccc(OC)cc1)C1CCN(C(=O)c2ccc(F)cc2)CC1", "note": "(stereo unspecified)", "outcome": "inactive"},
      {"smiles": "CCOC(=O)c1ccc(NC(=O)Cn2ccn3nc(-c4ccccc4)c(CO)c3c2=O)cc1", "activity, negative = inhibition": "-13.6% (inactive)"},
      {"smiles": "CCOc1ccc(C2Cn3nnc(-c4nc(-c5cccc(F)c5)no4)c3CO2)cc1", "note": "(stereo unspecified)", "outcome": "inactive; activator; fitted 1.7783 uM"},
      {"smiles": "O=C1CCC2(CCN(Cc3ccc4[nH]ccc4c3)CC2)CN1CCc1ccccc1", "Potency": "7.08 µM (active)"},
      {"smiles": "NC(=O)Cn1ccc2cc(OCC3CCN(c4cnccn4)CC3)cnc21", "outcome": "inactive [at 44.1 µM]"},
      {"smiles": "Cc1nc(CCNC(=O)C2CCCN(c3nc(-c4ccccc4)nc4c3CCC4)C2)n[nH]1", "note": "(stereo unspecified)", "activity, negative = inhibition": "-18.7% (inactive)"},
      {"smiles": "O=C(c1cc(F)ccc1F)N1CCCC(n2cc(-c3nc(C4CC4)no3)nn2)C1", "note": "(stereo unspecified)", "activity, negative = inhibition": "-18.1% (inactive)"},
      {"smiles": "O=C(NC1CCCC1)N1CCC(c2noc(-c3ccccc3)n2)C1", "note": "(stereo unspecified)", "activity, negative = inhibition": "13.8% [at 5.79 µM] (inactive)"},
      {"smiles": "CN(Cc1cccnc1)c1nc2c(c(=O)[nH]1)CCN(Cc1cc(F)ccc1F)CC2", "activity, negative = inhibition": "14.7% [at 5.79 µM] (inactive)"},
      {"smiles": "CC(C)(C)c1csc(NC(=O)C[C@H]2NC(=O)c3ccccc3NC2=O)n1", "outcome": "inactive"},
      {"smiles": "COCCOCC(=O)N1CCCC(c2nc(-c3ccccc3)no2)CCNC(=O)CC1", "note": "(stereo unspecified)", "activity, negative = inhibition": "24.6% (inactive)"},
      {"smiles": "COc1ccccc1/C=C/c1nc(C#N)c(NC(C)c2ccccc2)o1", "note": "(stereo unspecified)", "Potency": "4.47 µM (active)"},
      {"smiles": "CCOC(=O)C1CCN(c2nc3c(S(=O)(=O)c4ccc(CC)cc4)nnn3c3ccc(Cl)cc23)CC1", "outcome": "inactive"},
      {"smiles": "Cn1nccc1CN1CC(Oc2ccc(F)c(F)c2)C1", "outcome": "inactive [at 44.1 µM]"},
      {"smiles": "Cc1c(Cl)cccc1NC(=O)CCS(=O)(=O)c1ccc2c(c1)oc(=O)n2C", "Potency": "3.16 µM (active)"},
      {"smiles": "O=C(c1ccc2cc[nH]c2n1)N1CCOCC1", "activity, negative = inhibition": "13.4% [at 44.1 µM] (inactive)"},
      {"smiles": "CCOC(=O)c1ccc(NC(=O)CCS(=O)(=O)c2ccc(C)cc2)cc1", "outcome": "inactive"},
      {"smiles": "O=C(CC1CCCN(c2cnn(CC3CC3)c(=O)c2)C1)NCc1cc(F)cc(F)c1", "note": "(stereo unspecified)", "outcome": "inactive"},
      {"smiles": "O=c1n(-c2ccncc2)nc2n1CCN([S+](=O)([O-])c1cccc(C(F)(F)F)c1)C2", "activity, negative = inhibition": "21.7% (inactive)"},
      {"smiles": "O=C(Nc1ccc(F)cc1F)c1ccc2c(c1)n(Cc1cccc(F)c1)c(=O)c1ccnn12", "activity, negative = inhibition": "-5.91% (inactive)"},
      {"smiles": "Cc1noc(C)c1C(=O)N1CC(N(Cc2cccnc2)CC(C)C)C1", "activity, negative = inhibition": "-2.89% (inactive)"},
      {"smiles": "O=C(c1ccncc1)N1CCC(C2CCN(Cc3cccc(F)c3F)CC2)C1", "note": "(stereo unspecified)", "activity, negative = inhibition": "0.365% (inactive)"},
      {"smiles": "O=C(CN1CCCC1=O)NC1CCCc2nc(-c3ccccc3)ncc21", "note": "(stereo unspecified)", "activity, negative = inhibition": "-6.14% (inactive)"},
      {"smiles": "Cc1oc(-c2cccs2)nc1CN1CCOC(Cc2ccccc2)C1", "note": "(stereo unspecified)", "outcome": "inactive"},
      {"smiles": "CC(C)C[C@@H]1N[C@H](C(=O)NC(C)C)Cc2c[nH]c3cccc1c23", "activity, negative = inhibition": "-0.792% [at 44.1 µM] (inactive)"},
      {"smiles": "COc1cc2nc(NCC(C)c3ccccc3)n3nc(-c4ccccc4)nc3c2cc1OC", "note": "(stereo unspecified)", "Potency": "3.55 µM (active)"},
      {"smiles": "CCN(CC)C(=O)C(NC(=O)c1ccc(OC)cc1)C1CCN(C(=O)C(C)C)CC1", "note": "(stereo unspecified)", "activity, negative = inhibition": "-18.8% (inactive)"},
      {"smiles": "CCc1nc(-c2cc(S(=O)(=O)N3CCN(c4ccc(OC)cc4)CC3)ccc2OC)no1", "activity, negative = inhibition": "-2.1% (inactive)"},
      {"smiles": "Cc1cc(=O)n(CC(=O)Nc2cccc([N+](=O)[O-])c2)c(-n2nc(C)cc2C)n1", "activity, negative = inhibition": "10.6% (inactive)"},
      {"smiles": "Cc1ccc(NC(=O)Cn2c(-c3ccc(Cl)cc3)nc(C)c(CCO)c2=O)cc1C", "activity, negative = inhibition": "-20.1% (inactive)"},
      {"smiles": "O=C(CC1CCCC1)N1CCOc2ccc(CN3CCc4ccccc4C3)cc2C1", "Potency": "5.01 µM (active)"},
      {"smiles": "COc1cc2c(cc1Oc1cccc(N(C)C)c1)NC(=O)C21CCN(c2cnccn2)CC1", "Potency": "0.891 µM (active)"},
      {"smiles": "CC[C@H]1CN2CC[C@H]1C[C@@H]2CNC(=O)c1ccc(N(C)C)cc1", "activity, negative = inhibition": "-23.9% [at 44.1 µM] (inactive)"},
      {"smiles": "COc1ccc(-c2cc([C@H]3CN4CC[C@H]3C[C@@H]4COC(=O)NC(C)C)nc(C)n2)cc1", "outcome": "inactive [at 44.1 µM]"},
      {"smiles": "Cc1ccc(S(=O)(=O)c2c(Nc3cccc(Cl)c3)sc(C(=O)c3ccc4c(c3)OCO4)c2N)cc1", "Potency": "7.94 µM (active)"},
      {"smiles": "COc1cccc(NC(=O)c2c(OC)cc(=O)n3c2CCCC3)c1", "activity, negative = inhibition": "29.4% (inactive)"},
      {"smiles": "COc1ccc(CN2CCOc3nc(-c4cc(F)cc(OC)c4)ncc3C2=O)cc1", "outcome": "inactive"}
    ]}
  ]
}
